Where “and” joins values, the source holds several entries; their conditions need not be identical. Identical values can stand only once. Results filed as inconclusive are left out. Calls of active or inactive are those of the source. Calls follow the shape of the dose curve; as a rule, active = well fitted curve in the direction sought with a large enough effect in the repeat runs; inconclusive = weak or mixed curves; inactive = no such curve, though single readings can be large; an effect the other way counts as inactive or inconclusive.
Experiments:
[1] = A CellTox Green Cytotoxicity Assay to monitor cytotoxicity in HEK293 cells - 40 hour (AID 1224871); also: nearly all actives have a fitted effect of over 45% in size; also: potency is read from the fitted curve at half-maximal effect
Procedure, shortened: (§1)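 Dead-cell fluorescence measured kinetically: asymmetric cyanine dye, HEK293, 600 cells/well, 5 h settle, 23 nL cpd/DMSO, 37 C, reads 0–40 h every 8 h.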

[2] = qHTS RealTime-Glo MT Cell Viability Assay in HEK293 cells - 16 hour (AID 1224872); also: nearly all actives have a fitted effect of over 50% in size; also: potency is read from the fitted curve at half-maximal effect; as to activity change, negative = cytotoxicity: top concentration of the series differs between compounds
Procedure, shortened: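 Assay medium contained NanoLuc luciferase plus cell-permeant prosubstrate, added with HEK293 cells at 600 cells/well. After 5 h at 37 C/5% CO2 compounds were added; plates stayed at 37 C for 40 h with serial luminescence reads.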

[3] = qHTS RealTime-Glo MT Cell Viability Assay in HepG2 cells - 8 hour (AID 1224873); also: nearly all actives have a fitted effect of over 55% in size; also: potency is read from the fitted curve at half-maximal effect
Procedure, shortened: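 HepG2 cells (600/well) mixed with RealTime-Glo MT reagent, settled 5 h at 37 C/5% CO2 before compound addition. Nonlytic NanoLuc luminescence from viable-cell prosubstrate reduction read repeatedly during 40 h treatment at 37 C.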

[4] = qHTS RealTime-Glo MT Cell Viability Assay in HEK293 cells - 40 hour (AID 1224874); conditions: RealTime-Glo luminescence; max response: hits give low values; also: nearly all actives have a fitted effect of over 50% in size; also: potency is read from the fitted curve at half-maximal effect
Procedure, shortened: (§2)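 600 HEK293 cells per well, dispensed already mixed with RealTime-Glo MT reagents. Compound dosing came 5 h later. The same wells were read for luminescence at 0, 8, 16, 24, 32 and 40 h of exposure at 37 C.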

[5] = A CellTox Green Cytotoxicity Assay to monitor cytotoxicity in HEK293 cells - 24 hour (AID 1224875); also: nearly all actives have a fitted effect of over 45% in size; also: potency is read from the fitted curve at half-maximal effect; as to activity change: series mostly up to about 77 µM
Procedure, shortened: as §1

[6] = A CellTox Green Cytotoxicity Assay to monitor cytotoxicity in HepG2 cells - 16 hour (AID 1224876); also: nearly all actives have a fitted effect of over 45% in size; also: potency is read from the fitted curve at half-maximal effect
Procedure, shortened: (§3)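 First, HepG2 cells (600/well) mixed with reagent were plated; second, after 5 h at 37 C they received compounds via pintool; third, fluorescence was measured at 0 h through 40 h at 8 h intervals.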

[7] = qHTS RealTime-Glo MT Cell Viability Assay in HepG2 cells - 32 hour (AID 1224877); also: nearly all actives have a fitted effect of over 55% in size; also: potency is read from the fitted curve at half-maximal effect
Procedure, shortened: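 qHTS, HepG2, 600 cells/well, RealTime-Glo (NanoLuc + prosubstrate) added with cells; 5 h preincubation; DMSO compound addition; 37 C; luminescence at 0/8/16/24/32/40 h.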

[8] = A CellTox Green Cytotoxicity Assay to monitor cytotoxicity in HepG2 cells - 24 hour (AID 1224878); also: nearly all actives have a fitted effect of over 45% in size; also: potency is read from the fitted curve at half-maximal effect
Procedure, shortened: as §3

[9] = A CellTox Green Cytotoxicity Assay to monitor cytotoxicity in HepG2 cells - 40 hour (AID 1224879); also: nearly all actives have a fitted effect of over 40% in size; also: potency is read from the fitted curve at half-maximal effect
Procedure, shortened: as §3

[10] = qHTS RealTime-Glo MT Cell Viability Assay in HEK293 cells - 0 hour (AID 1224880)
Procedure, shortened: as §2
% is scaled to controls: 0 for no effect and ±100 for the full control effect.

Nc1nc(-c2ccccc2)cs1
inactive: Potency [1] | Potency [2] | Potency [3] | max response [4] -6.02% | Potency [5] | Potency [6] | Potency [7] | Potency [8] | Potency [9] | Potency [10]

Cc1nc2n(c(=O)c1CCN1CCC(c3noc4cc(F)ccc34)CC1)CCCC2
active: Potency [2] 3.01 µM | Potency [4] 3.01 µM
inactive: Potency [1] | Potency [3] | Potency [5] | Potency [6] | Potency [7] | Potency [8] | Potency [9] | Potency [10]

O=S(=O)(O)c1ccc(Nc2nc(Nc3ccc(/C=C/c4ccc(Nc5nc(Nc6ccc(S(=O)(=O)O)cc6)nc(N(CCO)CCO)n5)cc4S(=O)(=O)O)c(S(=O)(=O)O)c3)nc(N(CCO)CCO)n2)cc1
inactive: Potency [1] | Potency [2] | Potency [3] | max response [4] -1.51% | Potency [5] | Potency [6] | Potency [7] | Potency [8] | Potency [9] | Potency [10]

O=C(O)c1cc(N=Nc2ccc([N+](=O)[O-])cc2)ccc1O
inactive: Potency [1] | Potency [2] | Potency [3] | max response [4] -17% | Potency [5] | Potency [6] | Potency [7] | Potency [8] | Potency [9]

O=c1[nH]c(=O)n([C@H]2C[C@H](O)[C@@H](CO)O2)cc1F
inactive: Potency [1] | Potency [2] | Potency [3] | Potency [5] | Potency [7] | Potency [10]
active: Potency [4] 0.601 µM | Potency [6] 6.01 µM | Potency [8] 6.01 µM | Potency [9] 5.35 µM

CC(C)(C)c1ccc(C(O)CCCN2CCC(C(O)(c3ccccc3)c3ccccc3)CC2)cc1 (stereo unspecified)
active: Potency [1] 7.56 µM | Potency [2] 6.74 µM | Potency [3] 10.7 µM | Potency [4] 4.77 µM | Potency [5] 9.52 µM | Potency [6] 10.7 µM | Potency [7] 5.35 µM | Potency [8] 8.49 µM | Potency [9] 5.35 µM

O=C1C(c2[nH]c3ccc(S(=O)(=O)O)cc3c2O)=Nc2ccc(S(=O)(=O)O)cc21
inactive: Potency [1] | Potency [2] | Potency [3] | max response [4] 10.2% | Potency [5] | Potency [6] | Potency [7] | Potency [8] | Potency [9] | Potency [10]

C#CC1(O)CC[C@H]2[C@@H]3CCC4=CCCC[C@@H]4[C@H]3CC[C@@]21C (stereo partly specified)
active: Potency [1] 34.7 µM and 21.3 µM | Potency [2] 19.5 µM and 21.3 µM | Potency [3] 21.3 µM | Potency [4] 19.5 µM and 19 µM | Potency [5] 21.9 µM and 21.3 µM | Potency [6] 34.7 µM and 19 µM | Potency [7] 23.9 µM | Potency [8] 34.7 µM and 19 µM | Potency [9] 38.9 µM and 21.3 µM
inactive: Potency [10]

O=C(O)O
inactive: cytotoxicity increase [1] 4.75% [at 6.97 µM] | activity change, negative = cytotoxicity [2] 1.92% [at 6.97 µM] | viability change, negative = cytotoxic [3] -4.4% [at 6.97 µM] | max response [4] -2.54% | activity change [5] 5.15% [at 6.97 µM, hits give high values] | cytotoxicity increase [6] -0.218% [at 6.97 µM] | activity change, negative = cytotoxic [7] 7.61% [at 6.97 µM] | cytotoxicity [8] -2.66% [at 6.97 µM] | cytotoxicity increase [9] -9.85% [at 6.97 µM] | activity change, negative = cytotoxicity [10] 3.17% [at 6.97 µM]

OC1CCCc2ccccc21 (stereo unspecified)
inactive: Potency [1] | Potency [2] | Potency [3] | max response [4] -0.638% | Potency [5] | Potency [6] | Potency [7] | Potency [8] | Potency [9] | Potency [10]

C1CCC(SSC2CCCCC2)CC1
inactive: Potency [1] | Potency [2] | Potency [3] | max response [4] -7.62% | Potency [5] | Potency [6] | Potency [7] | Potency [8] | Potency [9] | Potency [10]

O=S(=O)(O)c1ccccc1/C=C/c1ccc(-c2ccc(/C=C/c3ccccc3S(=O)(=O)O)cc2)cc1
inactive: Potency [1] | Potency [2] | Potency [3] | max response [4] 3.02% | Potency [5] | Potency [6] | Potency [7] | Potency [8] | Potency [9] | Potency [10]

CCN(CC)C(=O)c1cc(S(=O)(=O)Cc2ccccc2)c(N2CCC(c3ccccc3)CC2)cc1N(CC)CCN(C)C
inactive: Potency [10]
active: Potency [1] 17.2 µM | Potency [2] 15.3 µM | Potency [3] 17.2 µM | Potency [4] 7.67 µM | Potency [5] 19.3 µM | Potency [6] 17.2 µM | Potency [7] 17.2 µM | Potency [8] 17.2 µM | Potency [9] 13.6 µM

O=C(O)Cc1ccc2c(c1)C(=O)c1ccccc1CO2
inactive: Potency [1] | Potency [2] | Potency [3] | max response [4] 1.5% | Potency [5] | Potency [6] | Potency [7] | Potency [8] | Potency [9] | Potency [10]

CN1CCC[C@@H]1CCO[C@](C)(c1ccccc1)c1ccc(Cl)cc1
active: Potency [1] 26.8 µM | Potency [2] 19 µM | Potency [4] 16.9 µM | Potency [5] 26.8 µM | Potency [6] 21.3 µM | Potency [7] 23.9 µM | Potency [8] 21.3 µM | Potency [9] 21.3 µM
inactive: Potency [3]

Nc1ccc(NCCO)c([N+](=O)[O-])c1
inactive: Potency [1] | Potency [2] | Potency [3] | max response [4] 0.226% | Potency [5] | Potency [6] | Potency [7] | Potency [8] | Potency [9] | Potency [10]

CCN1C(=O)c2ccccc2C1Nc1ccc(OCCN2CCCCC2)cc1 (stereo unspecified)
active: Potency [2] 4.77 µM | Potency [4] 4.77 µM
inactive: Potency [1] | Potency [3] | Potency [5] | Potency [6] | Potency [7] | Potency [8] | Potency [9] | Potency [10]

c1ccc(SSc2ccccc2)cc1
inactive: Potency [1] | Potency [2] | Potency [3] | max response [4] -15.4% | Potency [5] | Potency [6] | Potency [7] | Potency [8] | Potency [9]
